Several values for one entry are separate records, joined by “and”; a condition that tells them apart may be missing. Identical values can stand only once. Hit rate of the full screen: of about 5,500 compounds, about 2,000 (36%) were called active. Roughly 18% stayed inconclusive and do not appear here. No stated cut-off is given here; in the data, active means normalized growth mostly below about 0.91 (no sharp cut-off); inconclusive means no clear call, values can overlap the other calls; inactive means mostly above about 0.92. The list shows a part of the results.
Assay: chemical genetic growth profiling, strain panel (AID 1159580);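 further: tested at 20 µM; growth read once vehicle control cultures reached saturation at 30 °C; 1 = growth at the plate median or of vehicle wells; lower values mean less growth of the strain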
Details: S. cerevisiae deletion strains, growth OD

Measured: normalized growth

O=c1ccc2cc(O[C@@H]3O[C@H](CO)[C@@H](O)[C@H](O)[C@H]3O)c(O)cc2o1
inactive: locus YAL013W, strain DEP1, hits give low values 1.04 | locus YAL021C, strain ccr4, hits give low values 0.991 | locus YAL026C, strain drs2, hits give low values 0.997 | locus YAL030W, strain snc1, hits give low values 0.971 | locus YBL061C, strain skt5, hits give low values 0.972 | locus YBR009C, strain hhf1, hits give low values 1.01 | locus YBR021W, strain FUR4, hits give low values 1.06 | locus YBR023C, strain chs3, hits give low values 0.983 | locus YBR171W, strain sec66, hits give low values 0.956 | locus YBR229C, strain ROT2, hits give low values 1.02 | locus YBR231C, strain swc5, hits give low values 0.982 | locus YBR279W, strain paf1, hits give low values 0.988 | locus YCL011C, strain gbp2, hits give low values 0.99 | locus YCL016C, strain dcc1, hits give low values 0.999 | locus YCL029C, strain bik1, hits give low values 0.998 | locus YCL061C, strain MRC1, hits give low values 0.983 | locus YCL069W, strain vba3, hits give low values 0.977 | locus YCR088W, strain abp1, hits give low values 0.978 | locus YDL005C, strain med2, hits give low values 0.958 | locus YDL035C, strain GPR1, hits give low values 1.04 | locus YDL040C, strain nat1, hits give low values 0.976 | locus YDL074C, strain BRE1, hits give low values 1.02 | locus YDL101C, strain DUN1, hits give low values 1.01 | locus YDL134C, strain PPH21, hits give low values 1.02 | locus YDL185W, strain tfp1, hits give low values 1 | locus YDL192W, strain arf1, hits give low values 0.991 | locus YDR001C, strain nth1, hits give low values 0.987 | locus YDR069C, strain doa4, hits give low values 0.977 | locus YDR101C, strain arx1, hits give low values 0.995 | locus YDR137W, strain rgp1, hits give low values 1 | locus YDR159W, strain sac3, hits give low values 0.978 | locus YDR162C, strain NBP2, hits give low values 1.04 | locus YDR195W, strain ref2 0.875 | locus YDR297W, strain sur2, hits give low values 0.988 | locus YDR318W, strain mcm21, hits give low values 0.999 | locus YDR334W, strain swr1, hits give low values 0.982 | locus YDR335W, strain msn5, hits give low values 0.995 | locus YDR388W, hits give low values 0.986 | locus YDR392W, strain spt3, hits give low values 1.02 | locus YDR502C, strain sam2, hits give low values 0.993 | locus YEL003W, strain gim4, hits give low values 0.986 | locus YEL037C, strain rad23, hits give low values 0.982 | locus YEL061C, strain CIN8 (second series), hits give low values 0.974 | locus YEL061C, strain CIN8, hits give low values 1.01 | locus YER015W, strain faa2, hits give low values 0.992 | locus YER016W, strain bim1, hits give low values 0.983 | locus YER110C, hits give low values 0.99 | locus YER111C, strain swi4, hits give low values 0.961 | locus YER155C, strain BEM2 (second series), hits give low values 0.927 | locus YER155C, strain BEM2, hits give low values 1 | locus YER167W, strain BCK2, hits give low values 1.02 | locus YFR010W, strain ubp6, hits give low values 0.974 | locus YGL078C, strain dbp3, hits give low values 0.997 | locus YGL086W, strain mad1, hits give low values 0.979 | locus YGL167C, strain pmr1, hits give low values 0.964 | locus YGL173C, strain kem1, hits give low values 0.977 | locus YGL227W, strain vid30, hits give low values 0.981 | locus YGL240W, strain doc1, hits give low values 0.981 | locus YGL248W, strain PDE1, hits give low values 1.03 | locus YGL253W, strain hxk2, hits give low values 0.994 | locus YGR135W, strain pre9, hits give low values 0.995 | locus YGR252W, strain gcn5, hits give low values 0.997 | locus YHR013C, strain ard1, hits give low values 0.963 | locus YHR027C, strain rpn1, hits give low values 0.978 | locus YHR030C, strain SLT2, hits give low values 1.01 and 1.03 | locus YHR079C, strain IRE1 (second series), hits give low values 0.99 | locus YHR079C, strain IRE1, hits give low values 1.02 | locus YHR094C, strain hxt1, hits give low values 0.995 | locus YHR129C, strain ARP1, hits give low values 1.02 | locus YHR142W, strain chs7, hits give low values 0.982 | locus YHR200W, strain rpn10, hits give low values 0.999 | locus YIL066C, strain RNR3, hits give low values 1.05 | locus YIL073C, strain SPO22, hits give low values 1.02 | locus YIL125W, strain kgd1, hits give low values 0.995 | locus YIR030C, strain dcg1, hits give low values 0.986 | locus YJL092W, strain hpr5, hits give low values 0.994 | locus YJL095W, strain BCK1 (second series), hits give low values 0.973 | locus YJL095W, strain BCK1, hits give low values 1.01 and 1.02 | locus YJL115W, strain asf1, hits give low values 0.971 | locus YJL129C, strain trk1, hits give low values 0.993 | locus YJL134W, strain LCB3, hits give low values 1.01 | locus YJL154C, strain vps35, hits give low values 0.98 | locus YJL164C, strain tpk1, hits give low values 0.991 | locus YJL166W, strain qcr8, hits give low values 0.962 | locus YJL168C, strain set2, hits give low values 0.987 | locus YJL187C, strain SWE1 (second series), hits give low values 1.01 | locus YJR043C, strain POL32, hits give low values 1.04 | locus YJR066W, strain TOR1, hits give low values 0.954 | locus YKL009W, strain mrt4, hits give low values 0.978 | locus YKL068W, hits give low values 1 | locus YKL085W, strain MDH1 (second series), hits give low values 0.996 | locus YKL085W, strain MDH1, hits give low values 0.996 | locus YKL160W, strain elf1, hits give low values 0.992 | locus YKR001C, strain vps1, hits give low values 0.983 | locus YKR026C, strain gcn3, hits give low values 0.964 | locus YKR091W, strain srl3, hits give low values 0.971 | locus YLL001W, strain dnm1, hits give low values 0.962 | locus YLL026W, hits give low values 0.988 | locus YLL041C, strain sdh2, hits give low values 0.971 | locus YLR027C, strain aat2, hits give low values 0.983 | locus YLR039C, strain RIC1, hits give low values 1.03 | locus YLR058C, strain SHM2, hits give low values 1.02 | locus YLR102C, strain apc9, hits give low values 1 | locus YLR113W, strain HOG1, hits give low values 1.01 | locus YLR221C, strain rsa3, hits give low values 1.03 | locus YLR258W, strain gsy2, hits give low values 0.973 | locus YLR262C, strain YPT6 (second series), hits give low values 0.955 | locus YLR262C, strain YPT6, hits give low values 1.08 | locus YLR268W, strain sec22, hits give low values 0.989 | locus YLR320W, strain mms22, hits give low values 0.984 | locus YLR330W, strain CHS5, hits give low values 1.02 | locus YLR342W, strain FKS1 (second series), hits give low values 1.03 | locus YLR342W, strain FKS1, hits give low values 0.973 | locus YLR357W, strain rsc2, hits give low values 0.96 | locus YLR370C, strain arc18, hits give low values 0.989 | locus YLR371W, strain rom2, hits give low values 0.993 | locus YLR384C, strain iki3, hits give low values 0.97 | locus YLR418C, strain cdc73, hits give low values 1.03 | locus YML016C, strain PPZ1, hits give low values 1.02 | locus YML032C, strain rad52, hits give low values 1.01 | locus YML120C, strain ndi1, hits give low values 0.978 | locus YML124C, strain tub3, hits give low values 0.991 | locus YMR058W, strain fet3, hits give low values 0.978 | locus YMR078C, strain ctf18, hits give low values 0.99 | locus YMR125W, strain sto1, hits give low values 0.97 | locus YMR129W, hits give low values 0.991 | locus YMR205C, strain PFK2, hits give low values 0.962 | locus YMR223W, strain ubp8, hits give low values 0.99 | locus YMR231W, strain pep5, hits give low values 0.971 | locus YMR307W, strain GAS1, hits give low values 1.09 | locus YNL067W, strain RPL9B, hits give low values 1.01 | locus YNL071W, strain lat1, hits give low values 0.993 | locus YNL128W, strain TEP1, hits give low values 1.03 | locus YNL183C, strain NPR1, hits give low values 0.962 | locus YNL209W, strain ssb2, hits give low values 0.993 | locus YNL233W, strain BNI4, hits give low values 1.01 | locus YNL248C, strain rpa49, hits give low values 1.01 | locus YNL250W, strain rad50, hits give low values 1.02 | locus YNL271C, strain bni1, hits give low values 0.993 | locus YNL298W, strain CLA4, hits give low values 0.985 | locus YNL307C, strain MCK1, hits give low values 1 | locus YNL322C, strain KRE1 (second series), hits give low values 0.947 | locus YNR049C, strain mso1, hits give low values 0.973 | locus YNR052C, strain pop2, hits give low values 0.994 | locus YOL012C, strain htz1 0.76 | locus YOL147C, strain pex11, hits give low values 0.996 | locus YOR001W, strain rrp6, hits give low values 0.987 | locus YOR061W, strain CKA2, hits give low values 1.02 | locus YOR069W, strain VPS5, hits give low values 1.01 | locus YOR070C, strain gyp1, hits give low values 0.981 | locus YOR080W, strain dia2, hits give low values 0.948 | locus YOR083W, strain WHI5, hits give low values 0.981 | locus YOR106W, strain vam3, hits give low values 0.97 | locus YOR136W, strain idh2, hits give low values 0.991 | locus YOR144C, strain elg1, hits give low values 0.999 | locus YOR184W, strain ser1, hits give low values 0.997 | locus YOR231W, strain MKK1, hits give low values 1.04 | locus YOR265W, strain rbl2, hits give low values 0.984 | locus YOR270C, strain vph1, hits give low values 1 | locus YOR290C, strain snf2, hits give low values 1 | locus YOR316C, strain cot1, hits give low values 0.991 | locus YPL051W, strain arl3, hits give low values 0.99 | locus YPL078C, strain atp4, hits give low values 0.962 | locus YPL106C, strain sse1, hits give low values 0.962 | locus YPL240C, strain hsp82, hits give low values 0.968 | locus YPL241C, strain CIN2, hits give low values 1.01 | locus YPL256C, strain CLN2, hits give low values 1.02 | locus YPR119W, strain clb2, hits give low values 0.99 | locus YPR141C, strain kar3, hits give low values 0.996 | locus YPR163C, strain tif3, hits give low values 0.987 | locus YPR167C, strain met16, hits give low values 0.986 | strain wtn01, hits give low values 0.997

Source: PubChem BioAssay AID1159580 (chemical genetic matrix, 2015)
